Twelve compounds from PubChem BioAssay (EPA / NIEHS) can be followed below.

Structures are written as SMILES. Records with an inconclusive call do not appear. The source made the active and inactive calls. Rule for the calls: active = hit-call score of the fitted dose curve at least 0.9, where 1 is the maximum; inconclusive = response in the unintended direction; inactive = score below 0.9.

Sequence of Cellular tumor antigen p53 (Homo sapiens) (P04637 whole entry, looked up): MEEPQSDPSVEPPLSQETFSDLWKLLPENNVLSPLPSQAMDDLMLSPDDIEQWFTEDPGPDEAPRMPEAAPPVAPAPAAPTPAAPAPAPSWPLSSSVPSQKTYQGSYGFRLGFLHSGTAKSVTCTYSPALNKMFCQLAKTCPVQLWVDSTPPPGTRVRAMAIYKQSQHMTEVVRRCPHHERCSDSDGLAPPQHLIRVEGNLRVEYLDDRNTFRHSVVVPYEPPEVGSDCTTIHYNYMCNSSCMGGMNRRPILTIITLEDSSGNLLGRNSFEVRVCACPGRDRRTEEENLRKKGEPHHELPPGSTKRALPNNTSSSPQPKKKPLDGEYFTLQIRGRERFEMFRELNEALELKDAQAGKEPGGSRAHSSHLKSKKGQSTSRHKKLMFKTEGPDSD

This experiment concerns the target Cellular tumor antigen p53 (Homo sapiens) (UniProt P04637). Kind of experiment: TOX21_p53_BLA_p4_ratio: Tox21 HCT-116 p53 Agonism Beta-lactamase Assay, Ratio, Phase 4 (AID 2283601). Put shortly: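 HCT116 cells carrying an inducible beta-lactamase reporter were plated at 4000 cells/well, rested 5 h, then exposed to compounds in DMSO (217-fold dilution) for 16 h at 37C. CCF4-AM substrate was loaded 2 h at room temperature; 460/530 nm emission ratio scored gain-of-signal versus DMSO.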
With `COc1ccccc1N1CCN(CCCCNC(=O)c2ccc(-c3ccc(C(C)=O)cc3)cc2)CC1`, the result was inactive.
Take `C[C@]12CC[C@@H]3c4ccc(OS(=O)(=O)O)cc4CC[C@H]3[C@@H]1CCC2=O`: the result was inactive.
In the case of `CN(C)CCCNCCC#N` it was “inactive”; in that of `COc1cc(-c2ccc(=O)[nH]n2)ccc1OC(F)F`, “inactive”; in that of `CCC(=O)O[C@]1(C(=O)CCl)[C@@H](C)C[C@H]2[C@@H]3CCC4=CC(=O)C=C[C@]4(C)[C@@]3(F)[C@@H](O)C[C@@]21C`, “inactive”.
For `C1C[C@@H]2[C@H]3CC[C@H](C3)[C@@H]2C1`, the result was inactive.
`COC(=O)CC#N`: the outcome was inactive.
The value for `O=C1c2ccccc2C(=O)C1c1ccc(Br)cc1` was “inactive”; that for `CCC(N)(CO)CO` was “inactive”; that for `C=CCCC=C` was “inactive”.
With `COc1ccc(C2C(=O)c3ccccc3C2=O)cc1`, the result was inactive.
For the compound `CC(=O)Nc1ccc(N)cc1`, the result was inactive.
